Results taken from publication PMC12136788.
Substitutions are numbered along the chain they refer to. Over roughly 24,000 sequences, “enrichment r” has its median near 0.99; the highest 2% begin near 3.7. Shown is part of a subset that was picked to be rich in the highest values.

T1: UNK ZnF1-3 (human, UniProt Q9C0B0 31-174)
T1 sequence: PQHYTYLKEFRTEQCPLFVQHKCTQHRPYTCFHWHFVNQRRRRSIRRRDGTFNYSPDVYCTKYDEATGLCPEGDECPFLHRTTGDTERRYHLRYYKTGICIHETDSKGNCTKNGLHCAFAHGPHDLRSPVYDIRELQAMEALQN

B1: chr8:87797514:87797515:-_ENSMUSG00000031696_ENSMUST00000034131|mus_hu|motif|central (ssRNA)
RNA: GGGAGUUCUACAGUCCGACGAUCAUUAUGGAAUCCACCUGGUCUUGAGAGACAAUUUCUGUGUUAUAAUCCAGAACAUUACGGAGCACAUAACAACUCAUGCUCUUUCUGGACUCGUAGUCAAAGUACUCAAAGAGUGGGUGACAACAGAGGAUUGAGCAUCA
B2: 107145582_107145702_897_CDS_ENSG00000125266_ENST00000245323|human|control|control (ssRNA)
RNA: GGGAGUUCUACAGUCCGACGAUCGAGCGACAGCGUGGUCGUGUGCUGCGGCGAGUGCUUCCUGUGUCUCCUCCGGUACUUCAGCAAGAGGACCACCAGCGUGAUGAUGAUGACGAUGAAGAUGAUGCAUCCUGAAGCAAUCCCCAACAGAGGAUUGAGCAUCA
B3: chr9:115598534:115598535:+_ENSG00000148158_ENST00000374232|hu_mus|FALSE|FALSE (ssRNA)
RNA: GGGAGUUCUACAGUCCGACGAUCCAGCUUAUAGCCUCCGGUGACGUGCUUGACUGACUCACCCACUCUGCUCAGCAAUGCUAUCCCUUGCUUCUUGUAGGCAUUCAGGUCCUUAGCAGUGAGGAACACAUUGAAGUGUUCAUUCAACAGAGGAUUGAGCAUCA
B4: chrX:165757501:165757502:-_ENSMUSG00000031352_ENSMUST00000112115|mus_hu|FALSE|FALSE (ssRNA)
RNA: GGGAGUUCUACAGUCCGACGAUCGCAGGAGCAGAUGGAGACAAACCCAUGGCUGGAAACAGUGUUGACUGUAAACAAUUUUAAAUUUCCACCUGCUCCAGCCCGUGGUCCCCAGACCAAACCGGCCGCGGCCAGCCUGCCCUUCAACAGAGGAUUGAGCAUCA
B5: chr10:33190432:33190433:-_ENSG00000150093_ENST00000302278|hu_mus|hu_hu_hu_mus_True|58_98 (ssRNA)
RNA: GGGAGUUCUACAGUCCGACGAUCUACAUUUUCCAAACCUGCACAUGAAUAAAACCCUGGCCACAGAGCCCCAAAACUACCUAACUGUGACUAAGAUGCUGCUGCUGUGAGCUUGGUGUUGCAAAAUCCGCCUGAGUAGGAUUCCAACAGAGGAUUGAGCAUCA
B6: 10529348_10532452_191_CDS_ENSG00000160049_ENST00000377038|human|control|control (ssRNA)
RNA: GGGAGUUCUACAGUCCGACGAUCCAGGGUGACUGGUGUCAGGGACUUAUCAAUGGCCAGAAUGUCACAGGCCUUGCUCCUCAGGUCUUCGAGGCAGGAGGCGGCCACGCCGUGCUGUUCGCGGCUGUAGUUGCGGCGCAGCAGCAACAGAGGAUUGAGCAUCA
B7: chr1:60041781:60041782:+_ENSMUSG00000041040_ENSMUST00000036540|mus_hu|mus_mus_mus_hu_False|1_38 (ssRNA)
RNA: GGGAGUUCUACAGUCCGACGAUCAAGUUUACAAUAGUAAAGUAAAUGCAGUAGUGGCAAAUUUUCUUUUAUUUUCCUUCACAAAAGAAAAUCUUUAGAUCUCAGUUCUAGUCUUGGACAUAGUGAAAGCUAUAAAUGCCACUGCAACAGAGGAUUGAGCAUCA
B8: 24223610_24223730_1957_3pUTR_ENSG00000173960_ENST00000309033|human|control|control (ssRNA)
RNA: GGGAGUUCUACAGUCCGACGAUCUUUUGAAAGAAAAUAAAAUGGAAAGGGAAUAGGCUUUUUAGAAAGAUAAUUUUCUUUUAUUACAUUUUUAUAAAGUGUAGAAAUGUGAGUAGGCAGAUUAAUCUUGAUACUAUACUGAGCCAACAGAGGAUUGAGCAUCA
B9: chr12:86641468:86641469:-_ENSMUSG00000034290_ENSMUST00000040992|mus_mus|FALSE|FALSE (ssRNA)
RNA: GGGAGUUCUACAGUCCGACGAUCGCAAUAUUAAGAGAGAUAGCCAACCUUUUUUUUGGGGGGGGGGUUUGGUUAAAUGAAACAAUAUUAAUUUAGCUGUGUGUAGUACAGAGGAUAUGGUACUUAUCAAAGGAGCUGCUGUGGCAACAGAGGAUUGAGCAUCA
B10: chr8:13147844:13147845:+_ENSMUSG00000031446_ENSMUST00000016680|mus_hu|FALSE|FALSE (ssRNA)
RNA: GGGAGUUCUACAGUCCGACGAUCUACAAUAUUAACAAUCUCUAGACACAACGAACUUAUAAGAAAAAAAAAAUAGAAAUCUGUUUGGUCUUUCUUAGACCACAUAUCAUGGAACUCAUAAAUGAAAAUUUUCAAAGAUAGAAACAACAGAGGAUUGAGCAUCA
B11: chr4:125586161:125586162:-_ENSG00000151458_ENST00000504087|hu_hu|motif|central (ssRNA)
RNA: GGGAGUUCUACAGUCCGACGAUCUUGUGUAGUGGCAACAGCUGAUUUAUAAAAUUUAAAGAUUUUAAUUUCAAAAAUAUCGGUUAAGGAGUUUUAUAUUUGGAGGACAAUUUUUACUUUUUAAUGGAGCAGAAGCCAUUUUCACAACAGAGGAUUGAGCAUCA
B12: chrX:147030410:147030411:+_ENSG00000102081_ENST00000218200|hu_mus|FALSE|FALSE (ssRNA)
RNA: GGGAGUUCUACAGUCCGACGAUCACUUCAUGCCCUGUGCCAUCUUGCCUACUAUUUGUCUUUGGCCUAACAAAGUUUUCUAAAAUGGAGUAAGAAUUACGGAAAUGGUAGAGGAAAUAUAACUUCGGAAUUAUGUAGCUUAUUCAACAGAGGAUUGAGCAUCA
B13: chr4:125586161:125586162:-_ENSG00000151458_ENST00000504087|hu_hu|FALSE|FALSE (ssRNA)
RNA: B11 RNA with G81U, G82A
B14: 105048333_105048453_1516_3pUTR_ENSG00000148798_ENST00000369849|human|control|control (ssRNA)
RNA: GGGAGUUCUACAGUCCGACGAUCAGCAUUAACUUUUUCAAAGCAAUGGAAUUAUAUUUUUUGGCUUGAAAUGGUGGUUUCUUCUAUAUUUGAUUUCUCGGUUUUCUUAGUAGAUAUUACUGUCUCCUCUAAUAUUUCUUCAAACAACAGAGGAUUGAGCAUCA

The binders below were run against T1, UNK ZnF1-3 (assay: nsRBNS (natural sequence RNA bind-n-seq); RBNS binding buffer (assumed for nsRBNS): 25 mM Tris pH 7.5, 150 mM KCl, 3 mM MgCl2, 0.01% Triton X-100, 500 ug/ml BSA, 20 U/ml SUPERase-In, 4 C; UNK is unkempt and MSI1 is Musashi-1; names of the RNAs are library labels; protein concentration not given here; high values mean tight binding).

Question: With B1 as the binder, how does the binding signal read?
Answer: 0.988 enrichment R

Question: For B2, which binding signal is on record?
Answer: 1.32 enrichment R

Question: With B3 as the binder, how does the binding signal read?
Answer: 0.557 enrichment R

Question: With B4 as the binder, how does the binding signal read?
Answer: 0.781 enrichment R

Question: Which binding signal does the source give for B5 here?
Answer: 1.55 enrichment R

Question: With B6 as the binder, how does the binding signal read?
Answer: 0.999 enrichment R

Question: How did the binding signal turn out when B7 was run?
Answer: 0.52 enrichment R

Question: B8 was tested. Which binding signal did it give?
Answer: 3.4 enrichment R

Question: B9 was tested. Which binding signal did it give?
Answer: 3.28 enrichment R

Question: B10 was tested. Which binding signal did it give?
Answer: 3.59 enrichment R

Question: How did the binding signal turn out when B11 was run?
Answer: 4.45 enrichment R

Question: For B12, which binding signal is on record?
Answer: 1.78 enrichment R

Question: For B13, which binding signal is on record?
Answer: 4.35 enrichment R

Question: B14 was tested. Which binding signal did it give?
Answer: 4.33 enrichment R
